We go through four molecules from PubChem BioAssay.

“And” between values parts separate entries of the source, which are not always exact repeats. Equal entries are not always repeated. Some structures have more than one record in an assay (separate samples or runs), and their calls can disagree. The source made the active and inactive calls.

A short description of assay [1]: small molecules captured by biotinylated probe aFSTL3 – biochemical, small-molecule microarray, fluorescence 635/667, stem cell growth factor project, primary screen (AID 1064).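 Also: measures binding of the biotinylated anti-FSTL3 antibody to printed compounds.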 As to conditions: higher = more signal.
Assay [2] can be described thus: binders from COS7 lysate, DM2A8 probe, primary screen, torsin A project, cell lysate, small-molecule microarray, fluorescence 635/667 (AID 1065). As to conditions: higher = more signal, COS7 lysate expressing mutant human TOR1A.
The nature of assay [3]: small molecules captured by biotinylated probe aFGF2 – biochemical, small-molecule microarray, fluorescence 635/667, stem cell growth factor project, primary screen (AID 1067).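 Also: measures binding of biotinylated aFGF2 protein to printed compounds on slides; z-score merges feature fluorescence and signal-to-noise across triplicate slides.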 As to conditions: higher = more signal.
Assay [4] in a line: small molecules captured by biotinylated probe aFGF10 – biochemical, small-molecule microarray, fluorescence 635/667, stem cell growth factor project, primary screen (AID 1071).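 Also: score merges 667 nm spot intensity and signal to noise from triplicate slides.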 As to conditions: higher = more signal.
Assay [5] addresses Neurogenic locus notch homolog protein 2 (Homo sapiens) (UniProt Q04721). Put plainly: small molecules binding Notch2 protein – biochemical, small-molecule microarray, 635 nm fluorescence, stem cell growth factors, primary screen (AID 1073). As to conditions: higher = more signal.
For assay [6], the target named is Pro-neuregulin-1, membrane-bound isoform (Homo sapiens) (UniProt Q02297). Put plainly: small molecules binding neuregulin-1 protein – biochemical, small-molecule microarray, fluorescence 635/667, psychiatric disease protein project, primary screen (AID 1075).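 Also: score combines 667 nm spot fluorescence with signal to noise.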 Particulars: NRG1 binding, 635 nm fluorescence, higher = more signal.
In assay [7] the test system is Neuregulin-1 EGF-like domain. In words: small molecules binding NRG1 EGF domain – biochemical, small-molecule microarray, 635 nm fluorescence, primary screen (AID 1081).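 Also: binding of the protein to compounds printed on small-molecule microarray slides.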 As to conditions: higher = more signal.
Assay [8] in a line: FRG1 expression reporter modulators in myotubes – cell-based, C2C12 myotubes, firefly/Renilla luciferase, luminescence, FRG1 inhibition for FSHD, primary screen (AID 1084). As to conditions: FRG1 promoter luciferase, higher = more signal, called active from +8 up or from −8 down.
A short description of assay [9]: small molecules captured by biotinylated probe aFST – biochemical, small-molecule microarray, fluorescence 635/667, stem cell growth factor project, primary screen (AID 1086).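 Also: score merges 667 nm fluorescence with signal-to-noise of each printed compound spot.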 Particulars: higher = more signal.
The nature of assay [10]: binders of probe aHhip on microarray, primary screen, stem cell growth factor project, biochemical, small-molecule microarray, fluorescence 635/667 (AID 1087).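 Also: score merges spot fluorescence at 667nm with spot signal to noise ratio.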 Particulars: higher = more signal.
The subject of assay [11] is PRMT1 (protein arginine N-methyltransferase 1). Put plainly: small molecules binding arginine methyltransferase PRMT1 – biochemical, small-molecule microarray, 635 nm fluorescence, primary screen (AID 1088).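 Also: binding of Prmt1 protein to compounds spotted on small-molecule microarray slides.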 As to conditions: higher = more signal.
The nature of assay [12]: growth effects on S. cerevisiae YJM789 – YJM789 clinical isolate, OD600, 24 h, basal, primary screen (AID 1089).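 Also: growth of clinical yeast isolate S. cerevisiae YJM 789 seeded 1000 cells per well; test concentration not given here.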 Particulars: higher = more signal, called active from +8 up or from −8 down.
Assay [13] can be described thus: S. pombe growth modifiers, basal conditions – strain 972, OD600, 24 h, no modulator, primary screen (AID 1090).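 Also: basal condition with compound alone and no growth modifier present; test concentration not given here.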 As to conditions: S. pombe 972 growth, higher = more signal, called active from +8 up or from −8 down.
Assay [14] can be described thus: budding yeast growth modifiers under rapamycin – strain BY4716, OD600, 96 h, primary screen (AID 1091). Also: test concentration not given here. Particulars: S. cerevisiae BY4716 + rapamycin, higher = more signal, called active from +8 up or from −8 down.
Assay [15] addresses Torsin-1A-interacting protein 2 (Homo sapiens) (UniProt Q8NFQ8). Put plainly: small molecules binding lysate-expressed LULL1 – cell lysate, human LULL1 lysate, 635/667 nm fluorescence, primary screen (AID 1092).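 Also: probe is lysate of COS7 cells overexpressing human LULL1; score merges per-feature 667 nm fluorescence with signal-to-noise.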 Particulars: small-molecule microarray, hLULL1 lysate binding, 635 nm fluorescence; higher = more signal.
Assay [16] in a line: optical density change of DRC41 E. coli – strain DRC41, OD650, 24 h, E. coli filamentation project, primary screen (AID 1093).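 Also: MC1000 strain lacking acrAB efflux and sulA so SOS filamentation is blocked; test concentration not given here.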 As to conditions: E. coli DRC41 growth, higher = more signal, called active from +8 up or from −8 down.
Assay [17] in a line: probe aLefty2 binding to arrayed compounds – biochemical, biotinylated probe, 635/667 nm fluorescence, primary screen (AID 1094).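 Also: score merges spot fluorescence near 667 nm with spot signal-to-noise ratio.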 As to conditions: small-molecule microarray, higher = more signal.
Assay [18] deals with Noggin (protein binding on small-molecule microarray). In words: small molecules binding Noggin protein – biochemical, 635/667 nm fluorescence, primary screen (AID 1095).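 Also: score merges 667 nm feature fluorescence with signal to noise over triplicate slides.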 Particulars: 635 nm fluorescence, higher = more signal.
Assay [19] concerns the target Neurogenic locus notch homolog protein 3 (Homo sapiens) (UniProt Q9UM47). Put plainly: small molecules binding NOTCH3 protein – biochemical, 635/667 nm fluorescence, primary screen (AID 1096). As to conditions: small-molecule microarray, 635 nm fluorescence, higher = more signal.
Assay [20] in a line: probe aEGFR binding to arrayed compounds – biochemical, biotinylated probe, 635/667 nm fluorescence, primary screen (AID 1097).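 Also: probe is a biotinylated anti-EGFR antibody binding compounds printed on slides; score combines fluorescence near 667 nm and signal to noise of each spot.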 As to conditions: small-molecule microarray, higher = more signal.

Chain of Neurogenic locus notch homolog protein 3 (Homo sapiens) (Q9UM47 whole entry, looked up): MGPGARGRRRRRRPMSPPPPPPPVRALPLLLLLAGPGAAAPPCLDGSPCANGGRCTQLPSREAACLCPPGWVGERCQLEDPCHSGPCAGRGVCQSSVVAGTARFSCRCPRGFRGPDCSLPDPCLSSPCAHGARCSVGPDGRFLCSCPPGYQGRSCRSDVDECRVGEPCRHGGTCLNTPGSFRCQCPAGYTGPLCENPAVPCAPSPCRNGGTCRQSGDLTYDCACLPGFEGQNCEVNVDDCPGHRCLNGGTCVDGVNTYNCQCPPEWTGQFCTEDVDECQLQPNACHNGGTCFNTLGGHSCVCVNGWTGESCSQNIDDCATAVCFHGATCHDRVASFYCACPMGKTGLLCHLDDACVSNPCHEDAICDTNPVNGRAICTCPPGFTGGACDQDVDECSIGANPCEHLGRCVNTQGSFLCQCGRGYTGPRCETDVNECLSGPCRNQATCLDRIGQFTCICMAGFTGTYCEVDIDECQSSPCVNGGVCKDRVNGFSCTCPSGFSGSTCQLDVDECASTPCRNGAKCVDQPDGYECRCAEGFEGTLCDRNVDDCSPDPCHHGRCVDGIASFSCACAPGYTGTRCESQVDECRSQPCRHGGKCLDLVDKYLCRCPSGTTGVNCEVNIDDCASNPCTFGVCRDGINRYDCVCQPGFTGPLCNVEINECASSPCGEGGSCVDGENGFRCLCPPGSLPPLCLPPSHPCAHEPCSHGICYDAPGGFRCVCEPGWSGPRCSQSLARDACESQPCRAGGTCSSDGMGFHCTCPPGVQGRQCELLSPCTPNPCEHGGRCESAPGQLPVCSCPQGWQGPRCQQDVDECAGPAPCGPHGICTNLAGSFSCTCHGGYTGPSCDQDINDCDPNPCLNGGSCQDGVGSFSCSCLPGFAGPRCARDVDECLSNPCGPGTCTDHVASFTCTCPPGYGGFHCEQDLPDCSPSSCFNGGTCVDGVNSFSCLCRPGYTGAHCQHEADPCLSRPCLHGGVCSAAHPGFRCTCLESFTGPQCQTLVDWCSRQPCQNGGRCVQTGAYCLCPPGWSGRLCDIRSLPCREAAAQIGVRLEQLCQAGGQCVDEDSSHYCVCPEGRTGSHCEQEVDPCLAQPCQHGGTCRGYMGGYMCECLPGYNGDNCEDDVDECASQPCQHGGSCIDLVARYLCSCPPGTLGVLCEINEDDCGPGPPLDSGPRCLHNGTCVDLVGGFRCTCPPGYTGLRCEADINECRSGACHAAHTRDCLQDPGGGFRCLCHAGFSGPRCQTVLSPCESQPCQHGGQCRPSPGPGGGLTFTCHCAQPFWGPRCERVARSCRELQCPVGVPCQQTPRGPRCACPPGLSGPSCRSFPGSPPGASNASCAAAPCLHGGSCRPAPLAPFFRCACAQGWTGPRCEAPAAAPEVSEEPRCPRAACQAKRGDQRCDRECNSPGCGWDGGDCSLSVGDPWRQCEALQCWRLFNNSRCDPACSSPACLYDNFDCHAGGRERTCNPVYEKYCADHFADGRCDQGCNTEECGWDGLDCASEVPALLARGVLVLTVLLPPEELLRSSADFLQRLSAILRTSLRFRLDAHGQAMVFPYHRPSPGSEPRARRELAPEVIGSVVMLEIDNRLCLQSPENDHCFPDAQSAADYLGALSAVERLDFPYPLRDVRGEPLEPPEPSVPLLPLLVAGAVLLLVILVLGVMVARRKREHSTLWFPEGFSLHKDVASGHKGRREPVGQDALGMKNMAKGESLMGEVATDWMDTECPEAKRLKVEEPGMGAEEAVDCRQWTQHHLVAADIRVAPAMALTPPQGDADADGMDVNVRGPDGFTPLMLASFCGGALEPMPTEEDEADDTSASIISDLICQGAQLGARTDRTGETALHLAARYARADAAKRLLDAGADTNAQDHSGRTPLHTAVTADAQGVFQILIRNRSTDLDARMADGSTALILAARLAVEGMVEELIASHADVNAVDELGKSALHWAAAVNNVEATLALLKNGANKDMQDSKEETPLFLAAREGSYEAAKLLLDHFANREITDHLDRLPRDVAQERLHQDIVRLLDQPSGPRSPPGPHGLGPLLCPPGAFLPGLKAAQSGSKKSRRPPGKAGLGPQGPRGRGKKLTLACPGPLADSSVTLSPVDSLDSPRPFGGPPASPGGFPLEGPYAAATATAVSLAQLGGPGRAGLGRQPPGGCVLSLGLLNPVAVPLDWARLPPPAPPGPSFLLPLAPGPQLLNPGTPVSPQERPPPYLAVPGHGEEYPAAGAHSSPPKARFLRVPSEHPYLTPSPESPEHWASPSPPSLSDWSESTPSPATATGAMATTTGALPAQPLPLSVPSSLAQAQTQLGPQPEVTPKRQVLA
Chain of Neurogenic locus notch homolog protein 2 (Homo sapiens) (Q04721 whole entry, looked up, canonical isoform): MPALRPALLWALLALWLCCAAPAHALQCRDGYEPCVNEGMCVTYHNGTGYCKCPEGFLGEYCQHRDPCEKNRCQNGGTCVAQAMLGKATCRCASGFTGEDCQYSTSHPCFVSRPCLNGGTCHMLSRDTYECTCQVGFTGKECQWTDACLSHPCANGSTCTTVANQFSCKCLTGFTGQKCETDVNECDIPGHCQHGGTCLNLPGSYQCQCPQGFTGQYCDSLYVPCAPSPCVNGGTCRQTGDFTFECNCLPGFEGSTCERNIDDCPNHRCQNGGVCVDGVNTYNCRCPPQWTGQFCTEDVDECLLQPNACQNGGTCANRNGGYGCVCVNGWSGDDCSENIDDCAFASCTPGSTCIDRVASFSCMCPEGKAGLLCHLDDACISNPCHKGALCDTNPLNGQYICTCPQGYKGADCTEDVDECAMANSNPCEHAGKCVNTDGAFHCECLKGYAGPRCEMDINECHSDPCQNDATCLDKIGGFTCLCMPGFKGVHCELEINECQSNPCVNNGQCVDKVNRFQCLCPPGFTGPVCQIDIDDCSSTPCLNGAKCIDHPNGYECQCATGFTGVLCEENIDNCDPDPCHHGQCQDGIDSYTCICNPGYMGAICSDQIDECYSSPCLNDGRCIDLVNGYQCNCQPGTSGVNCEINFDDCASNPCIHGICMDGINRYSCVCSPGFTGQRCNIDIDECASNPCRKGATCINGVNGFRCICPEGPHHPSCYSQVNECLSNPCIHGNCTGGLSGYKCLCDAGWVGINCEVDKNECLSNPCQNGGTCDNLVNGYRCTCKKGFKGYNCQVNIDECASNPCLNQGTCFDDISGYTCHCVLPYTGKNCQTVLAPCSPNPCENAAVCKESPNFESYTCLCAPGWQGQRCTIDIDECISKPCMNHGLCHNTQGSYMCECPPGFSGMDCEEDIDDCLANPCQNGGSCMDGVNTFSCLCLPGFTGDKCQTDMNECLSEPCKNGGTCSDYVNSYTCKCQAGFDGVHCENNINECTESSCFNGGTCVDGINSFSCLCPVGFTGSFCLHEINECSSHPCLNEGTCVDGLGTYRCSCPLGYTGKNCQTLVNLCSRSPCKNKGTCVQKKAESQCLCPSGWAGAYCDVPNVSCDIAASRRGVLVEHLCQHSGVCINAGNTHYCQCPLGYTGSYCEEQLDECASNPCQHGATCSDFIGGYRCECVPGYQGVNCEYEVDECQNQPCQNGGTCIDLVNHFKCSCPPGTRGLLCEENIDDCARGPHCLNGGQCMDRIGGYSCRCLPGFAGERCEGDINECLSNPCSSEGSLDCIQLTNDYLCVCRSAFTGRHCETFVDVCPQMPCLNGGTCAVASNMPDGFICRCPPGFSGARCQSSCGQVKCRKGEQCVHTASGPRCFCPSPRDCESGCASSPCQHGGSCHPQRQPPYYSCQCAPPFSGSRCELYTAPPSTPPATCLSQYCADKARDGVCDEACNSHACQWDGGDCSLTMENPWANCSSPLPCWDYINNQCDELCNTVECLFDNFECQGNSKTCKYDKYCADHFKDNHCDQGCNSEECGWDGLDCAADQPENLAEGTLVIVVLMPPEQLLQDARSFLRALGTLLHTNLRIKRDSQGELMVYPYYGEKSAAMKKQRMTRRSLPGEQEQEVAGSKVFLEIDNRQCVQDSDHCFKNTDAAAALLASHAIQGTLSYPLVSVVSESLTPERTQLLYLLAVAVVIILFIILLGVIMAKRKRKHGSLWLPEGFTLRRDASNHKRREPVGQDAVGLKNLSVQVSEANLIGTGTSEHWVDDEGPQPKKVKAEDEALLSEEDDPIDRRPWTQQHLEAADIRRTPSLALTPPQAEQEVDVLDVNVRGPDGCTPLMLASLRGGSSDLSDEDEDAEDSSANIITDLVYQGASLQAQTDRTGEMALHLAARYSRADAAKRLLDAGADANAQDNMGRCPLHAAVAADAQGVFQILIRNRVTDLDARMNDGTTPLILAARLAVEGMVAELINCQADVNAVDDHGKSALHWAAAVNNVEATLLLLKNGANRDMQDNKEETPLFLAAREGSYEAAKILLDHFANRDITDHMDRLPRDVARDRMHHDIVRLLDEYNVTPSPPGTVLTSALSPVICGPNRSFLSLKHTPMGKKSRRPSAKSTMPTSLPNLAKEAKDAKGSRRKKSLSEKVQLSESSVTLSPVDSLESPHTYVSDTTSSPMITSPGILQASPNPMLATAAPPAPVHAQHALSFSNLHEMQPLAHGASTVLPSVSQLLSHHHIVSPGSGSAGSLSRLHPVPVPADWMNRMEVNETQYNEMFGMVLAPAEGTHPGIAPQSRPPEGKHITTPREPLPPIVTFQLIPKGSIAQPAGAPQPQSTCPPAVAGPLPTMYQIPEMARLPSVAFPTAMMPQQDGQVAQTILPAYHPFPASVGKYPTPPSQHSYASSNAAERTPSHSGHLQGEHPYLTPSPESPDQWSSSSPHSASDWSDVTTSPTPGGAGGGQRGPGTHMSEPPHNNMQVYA

For `C=CCN(CCCCC)C(=O)C1N(c2c(Cl)cccc2CO)C(=O)C2C(C(=O)O)C3C=CC21O3` (stereo not given), the composite z-score in [1] was 1.15 and 1.51; in assay [2] it was -0.58 and -2.44; in [3], -0.283 and -0.216; in [4] it was -1.66 and -1.11; in assay [5], -2.36 and -1.86; in [6], -0.855 and -0.992. Further, the composite z-score is -0.506 and -0.277 in assay [7]; -0.898 and -1.06 in assay [9]; -0.169 and -0.213 in assay [10]; 0.0842 and -0.629 in assay [11]; -0.445 and -0.75 in assay [15]; 0.156 and -0.0555 in [17]. The composite z-score in assay [18] is -2.4 and -2.23; in assay [19] it was -0.676 and -0.842; in assay [20], -0.441 and -0.411. For the same molecule, the z-score in [8] is 0.887 (inactive) and 0.699 (inactive); in assay [12], 0.006 (inactive) and 0.769 (inactive); in assay [13], -0.456 (inactive) and -0.0109 (inactive); in assay [14] it was 0.59 (inactive) and 0.045 (inactive); in assay [16] it was 0.31 (inactive) and 0.437 (inactive).
In the case of `C=CCN(C(=O)C(c1cccs1)N(C(=O)/C=C\C(=O)O)c1ccc(CCO)cc1)c1ccc(OC)cc1` (stereo not given), the composite z-score in assay [1] was 0.862 and 1.92; in [2], -0.812 and -1.02; in assay [3], -0.236 and -0.312; in assay [4], -1.73 and -1.74; in [5], -1.21 and -2.49; in assay [6], 0.017 and -1.66. Besides, the composite z-score in assay [7] is 0.877 and -1.46; in assay [9] it was -0.889 and -1.13; in assay [10], -0.134 and -0.204; in [11], -1.26 and -1.84; in assay [15], -0.879 and -1.32; in assay [17], -0.0446 and -0.0463. For the same molecule, the composite z-score in [18] was -1.86 and -2.24; in assay [19], -0.314 and -1.78; in [20], -0.231 and -0.348. The z-score in assay [8] was 0.253 (inactive) and 0.243 (inactive); in [12], -0.755 (inactive) and 0.13 (inactive); in [13], -0.548 (inactive) and -0.894 (inactive); in assay [14] it was -0.929 (inactive) and -0.544 (inactive); in assay [16], 1.92 (inactive) and 0.715 (inactive).
As to `CC(C)N1CC=CC23O[C@@H]4C=CCCOC(=O)C4[C@H]2C(=O)N(C(C)CO)[C@@H]3C1=O` (stereo not given in full), the composite z-score in [1] is 0.886 and 0.781; in [2], 0.543 and -0.0534; in assay [3], -0.158 and -0.116; in assay [4] it was -1.39 and -0.751; in assay [5], -0.0092 and -0.882; in assay [6], 2.21 and -0.35. Moreover, the composite z-score in assay [7] is 0.958 and 0.694; in assay [9] it was -0.828 and -0.509; in assay [10] it was -0.178 and 0.0176; in [11], 1.18 and -0.323; in assay [15], 3.21 and -0.371; in [17] it was -0.0911 and -0.043. Also, the composite z-score in [18] is -1.14 and -0.975; in assay [19], -0.22 and -0.455; in assay [20], -0.317 and -0.308. Further, the z-score in [8] was -0.746 (inactive) and 0.0086 (inactive); in [12] it was -1.29 (inactive) and 0.11 (inactive); in [13] it was -1.18 (inactive) and -1.07 (inactive); in assay [14] it was -1.28 (inactive) and 0.687 (inactive); in assay [16], 2.82 (inactive) and 2.22 (inactive).
As for `C=C[C@@H](C)[C@@H](O)c1ccc(O)c2ccccc12`, the composite z-score in assay [1] is 0.306 and 0.254; in [2] it was -0.54 and -0.797; in assay [3], -0.105 and -0.154; in assay [4], -0.262 and -0.0511; in assay [5], -1.51 and -1.17; in [6], -0.775 and -0.178. Also, the composite z-score in assay [7] is -0.377 and 0.98; in [9] it was -0.774 and -0.854; in assay [10] it was -0.287 and -0.184; in [11] it was -1.15 and -0.5; in assay [15] it was -0.414 and 0.384; in [17] it was -0.239 and -0.107. The composite z-score in assay [18] is -0.803 and -0.326; in assay [19], -1.25 and -0.933; in [20], -0.321 and -0.314. In addition, the z-score in assay [8] was 1.07 (inactive) and 0.849 (inactive); in [12], -5.87 (inactive) and -14.6 (active); in assay [13], -19.1 (active) and -19.4 (active); in assay [14], 3.53 (inactive) and 5.23 (inactive); in [16], -0.113 (inactive) and 1.61 (inactive).
